Only some compounds are listed: those with a hit (about 2.2% of all), similar ones and a draw of the others.
NALP1 inh – inhibitors of NALP1 inflammasome in yeast | S. cerevisiae NALP1/ASC/caspase-1 growth, X-gal OD620, 72 h | inhibition, % at 10 µM | hit rate 0.61% among 280,000; in the data active means inhibition mostly above about 24%, no sharp cut-off; inactive means mostly below about 32%
ZTA counter – counter-screen for EBNA-1 inhibitors: inhibitors of Epstein-Barr virus ZTA. P03206. ZTA-DNA binding, fluorescence polarization. inhibition, % at 11 µM. hit rate 0.15% among 320,000; in the data active means inhibition above about 33%
Target sequence (P03206 whole entry, looked up): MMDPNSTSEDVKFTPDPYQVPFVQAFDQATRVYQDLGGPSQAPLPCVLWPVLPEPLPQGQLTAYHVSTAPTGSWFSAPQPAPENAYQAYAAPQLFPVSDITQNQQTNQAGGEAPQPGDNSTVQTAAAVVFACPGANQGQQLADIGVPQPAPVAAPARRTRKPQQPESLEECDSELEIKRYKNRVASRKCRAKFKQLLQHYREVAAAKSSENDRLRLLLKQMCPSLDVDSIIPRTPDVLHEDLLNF
NALP3 yeast inh – NALP3 inhibition in yeast. hit rate 0.39% among 330,000. Yeast reconstituted NLRP3/ASC/caspase-1, beta-gal luminescence, 24 h. inhibition, % at 10 µM. AID 2825;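 active means inhibition of 50% or more; inactive means inhibition below 50%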;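 further: plate controls were induced DMSO wells for no effect and uninduced yeast grown without galactose for full effect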
PolyA inh – yeast polyadenylation inhibition; S. cerevisiae SKY197-pL101 polyadenylation reporter, beta-gal luminescence; efflux-impaired pdr1/pdr3 knockout yeast; score 100 = 6 SD above DMSO; hit rate 0.02% among 300,000; activity score, % at 12 µM;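 active means lowest replicate activity score at least 50, where 100 means six control SD above control mean; inconclusive means lowest score under 50 but half or more replicates reach 50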;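 further: yeast exposed to compound for 9 h at 30 °C; higher score means more reporter readthrough which indicates perturbed polyadenylation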
dFosB act – activators of mouse delta FosB homodimer. P13346. purified delta FosB, TAMRA-CDK5 oligo fluorescence polarization; percent of positive-control signal above neutral wells. activation, % at 25 µM. hit rate 0.99% among 340,000. AID 493131;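 active means mean activation above about 17%, with every replicate also reaching it, limit read from the data, passing the limit was not always enough; inconclusive means only one of the two conditions met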
Target sequence (P13346 whole entry, looked up): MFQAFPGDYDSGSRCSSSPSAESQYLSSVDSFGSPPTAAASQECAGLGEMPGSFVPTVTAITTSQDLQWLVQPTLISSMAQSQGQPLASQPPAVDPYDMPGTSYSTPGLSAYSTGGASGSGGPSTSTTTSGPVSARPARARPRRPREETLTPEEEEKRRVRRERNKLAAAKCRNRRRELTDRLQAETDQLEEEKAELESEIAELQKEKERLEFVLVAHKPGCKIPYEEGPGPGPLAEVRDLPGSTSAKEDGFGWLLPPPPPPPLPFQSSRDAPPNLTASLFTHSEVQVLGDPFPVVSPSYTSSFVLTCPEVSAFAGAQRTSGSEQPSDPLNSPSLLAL
EBNA-1 inh – blocks EBNA-1 binding to DNA; hit rate 0.34% among 300,000; inhibition, % at 14.8 µM; AID 1950; EBNA-1 DNA binding, fluorescence polarization; in the data active means inhibition above about 28%
Numbers without * were called inactive; ? = inconclusive; · = no result given.

SMILES	NALP1 inh	ZTA counter	NALP3 yeast inh	PolyA inh	dFosB act	EBNA-1 inh
COc1ccc(NC(=O)Cn2nnc(C(=O)NCc3ccc(C)cc3)c2N)cc1OC	6	8	5	12	7	8
COc1ccc(N2CC(C(=O)OCC(=O)c3ccc(C)cc3)CC2=O)cc1 (centres undefined)	27*	-11	1	0	-5	0
Cc1cccc(Nc2nc(N)c([N+](=O)[O-])c(NCc3ccccc3)n2)c1	-6	-3	4	8	39*	7
[O-][n+]1c2ccccc2[n+]([O-])c2cc(O)ccc21	13	22	27	3	-8	5
CCn1c(COc2ccccc2C)nnc1SCC(=O)OC	22*	10	-25	-27	1	11
CS(=O)(=O)c1ccc(-c2nnn(CC(N)=O)n2)cc1	-8	14	-2	-1	2	-14
O=C(N/N=C/c1cccc(F)c1)c1ccc(Cl)cc1	10	-7	29	14	-1	-1
CCOC(=O)Nc1ccc(N2CCOCC2)c(S(=O)(=O)N2CCOCC2)c1	-6	-2	3	30	-5	-4
CC(=O)c1cc(F)c(N2CCCC2)cc1C	33	-22	45	-21	-7	-8
CCOC(=O)Cc1csc(NC(=O)CSc2nc(C)cc(C)n2)n1	·	·	12	·	3	·
Cc1cc(C(=O)N/N=C/c2ccc(N(C)C)o2)cs1	31*	-5	6	11	-19	1
Cc1cc(Nc2ccc3c(c2)OCCO3)c2ccccc2n1	14	-21	7	6	7	10
COC(=O)c1ccc(=O)c2nc3/c(=C/O)c(O)cc(=O)c3[nH]c12	·	5	·	·	-8	103*
CCOC(=O)CN1C(=O)C(CC)Oc2ccccc21 (centres undefined)	7	7	-12	2	-8	5
C=CC(=O)Nc1ccc(N(C)c2ccnc(Nc3ccc(N4CCN(C)CC4)cc3)n2)cc1	·	·	15	·	50*	·
O=C(CNC(=O)c1ccc2c(=O)n3c(nc2c1)CCC3)Nc1ccc(F)c(F)c1	·	9	32	-7	-10	8
CCCCn1c(N)c(N(CC(C)C)C(=O)C2CCN(S(=O)(=O)c3ccc(C)c(C)c3)CC2)c(=O)[nH]c1=O	17	5	11	3	?	-1
O=C(c1ccc(C(F)(F)F)cc1)C1CCCN(C(=O)CCc2cnccn2)C1 (centres undefined)	38*	10	11	-3	-10	6
COc1ccc(OC)c(NC(=O)Cc2coc3ccc(C)cc23)c1	8	6	45	-4	-6	5
O=C(c1ccc(OCCN2CCCCC2)cc1)c1c(-c2ccc(O)cc2)sc2cc(O)ccc12	·	-15	8	14	34*	-5
CCCNc1nc(Nc2ccc(C)cc2)nc(N2CCCC2)n1	42*	-12	15	-6	-1	7
CCOC(=O)c1[nH]ncc1CN1CCCC(C(=O)c2cc(Cl)ccc2OC)C1 (centres undefined)	33*	-22	10	10	-10	1
Cc1ccc(S(=O)(=O)c2nnn3c2nc(N2CCOCC2)c2ccccc23)c(C)c1	-10	11	10	-6	7	7
COc1cccc(C2c3[nH]c4ccccc4c3C[C@H]3C(=O)N(C4CCN(Cc5ccccc5)CC4)CC(=O)N23)c1 (some centres undefined)	14	2	14	15	38*	-9
CC1CC(C)CN(CCCNS(=O)(=O)c2ccc3c(c2)oc(=O)n3C)C1 (centres undefined)	-10	·	18	17	-1	·
SMILES	NALP1 inh	ZTA counter	NALP3 yeast inh	PolyA inh	dFosB act	EBNA-1 inh
O=C(CCn1cccn1)N1CCCC(N2CCN(c3cccc(Cl)c3)CC2)C1 (centres undefined)	6	·	3	3	1	·
c1ccc(CN2CCN(CCOCCOc3cccc4ccccc34)CC2)cc1	38*	-9	31	0	-5	-1
Cn1c(O)c(N=NC(=O)c2ccco2)c2ccccc21	36*	13	18	-7	-8	9
Cc1c(C(=O)Nc2ccccc2F)sc2ncn(CC(=O)N3CCOCC3)c(=O)c12	1	9	2	0	-2	7
CN1CCN(c2ccc(S(=O)(=O)N3CCCCC3)cc2NC(=O)/C=C/c2ccc(Cl)c([N+](=O)[O-])c2)CC1	·	16	30	-7	52*	5
CCOC(=O)C(=O)Nc1nccs1	6	5	6	-4	3	3
c1ccc(-c2cccc(-c3ccccn3)n2)nc1	51*	-1	47	25	-4	1
O=C(Cn1ccccc1=O)Nc1ccc(Cl)c(S(=O)(=O)N2CCCCC2)c1	·	2	11	·	-9	·
O=C(CCN1CCc2ccccc2C(c2ccccc2)C1)c1ccc2c(c1)OCCO2 (centres undefined)	70*	-3	23	-18	-7	1
CCOC1OC(=O)C(Cl)=C1Nc1cc(C)ccc1C (centres undefined)	-10	-6	9	6	-4	-4
CC1Cc2cc(-c3csc(N)n3)ccc2O1 (centres undefined)	5	8	24	6	-3	1
COc1ccc(C(=O)Nc2ccc(N3CCCC3)cc2)cc1	-11	-13	22	-14	29*	-7
COc1cc(/C=N/N=C(N)N)ccc1OCc1ccccc1Cl	10	16	13	-8	24*	2
O=S(=O)(Cc1ccccc1)N1CCn2c(nc3ccccc32)C1	41*	-5	5	36	-9	3
O=C(Cc1n[nH]c(=O)c2ccccc12)OCC(=O)c1ccc(OC(F)F)cc1OC(F)F	·	-5	13	5	-13	-3
CCOc1cc(CNCCO)cc(Br)c1OCc1ccccc1Cl	32*	-4	14	6	7	3
CCOC(=O)c1ccc2c(c1)n(CC)c(/C=C/N(C)c1ccccc1)[n+]2CC	15	18	-2	5	-3	2
Nc1ccc(C(=O)N2CCN(S(=O)(=O)c3ccc4c(c3)OCCCO4)CC2)cc1[N+](=O)[O-]	·	-7	16	·	-2	·
CCOc1ccccc1NC(=O)c1ccc(S(=O)(=O)N(C)C)cc1	41*	-4	17	34	-6	13
CC(=O)SC1CC(=O)C=C2CCC3C4CCC(=O)OC4(C)CCC3C21C (centres undefined)	·	·	·	·	-2	·
Cc1cc(C)c(NC(=O)CSc2nc3ncc(Br)cc3[nH]2)c(Cl)c1	20	-1	-8	-19	69*	10
COc1c(C)cc(C(=O)C2CCCN(C(=O)CCc3scnc3C)C2)cc1C (centres undefined)	-10	0	9	20	-1	2
NC(=O)CSc1n[nH]c(=O)n1CCc1ccccc1	12	-3	1	12	3	4
COc1ccccc1C1CCN(Cc2ccccc2)CC1	22	-7	19	-7	-2	0
CCOc1ccc(CCNC(=O)CN2C(=O)CCSc3ccccc32)cc1OCC	12	-7	0	67*	-9	-8

Source: PubChem (several laboratories)
